Experimental findings from ChEMBL document CHEMBL3988442, “University of Dundee, Small-Polar-MMV Screening Library” (2021) are described below.

What all share (parameters): scale not given: direction of the effect not stated beside the values
The target in experiment [1] is Protein translocase subunit SecA (Escherichia coli (strain K12)) (UniProt P10408). The experiment is described as follows: Assay to Identify E. coli SecA ATPase Inhibitors. Conditions: 30 µM. Type of experiment: functional.
Experiment [2] addresses T1, Ubiquitin-activating enzyme e1, putative (Leishmania donovani (strain BPK282A1)) (UniProt E9BSI1).
T1 sequence (whole entry): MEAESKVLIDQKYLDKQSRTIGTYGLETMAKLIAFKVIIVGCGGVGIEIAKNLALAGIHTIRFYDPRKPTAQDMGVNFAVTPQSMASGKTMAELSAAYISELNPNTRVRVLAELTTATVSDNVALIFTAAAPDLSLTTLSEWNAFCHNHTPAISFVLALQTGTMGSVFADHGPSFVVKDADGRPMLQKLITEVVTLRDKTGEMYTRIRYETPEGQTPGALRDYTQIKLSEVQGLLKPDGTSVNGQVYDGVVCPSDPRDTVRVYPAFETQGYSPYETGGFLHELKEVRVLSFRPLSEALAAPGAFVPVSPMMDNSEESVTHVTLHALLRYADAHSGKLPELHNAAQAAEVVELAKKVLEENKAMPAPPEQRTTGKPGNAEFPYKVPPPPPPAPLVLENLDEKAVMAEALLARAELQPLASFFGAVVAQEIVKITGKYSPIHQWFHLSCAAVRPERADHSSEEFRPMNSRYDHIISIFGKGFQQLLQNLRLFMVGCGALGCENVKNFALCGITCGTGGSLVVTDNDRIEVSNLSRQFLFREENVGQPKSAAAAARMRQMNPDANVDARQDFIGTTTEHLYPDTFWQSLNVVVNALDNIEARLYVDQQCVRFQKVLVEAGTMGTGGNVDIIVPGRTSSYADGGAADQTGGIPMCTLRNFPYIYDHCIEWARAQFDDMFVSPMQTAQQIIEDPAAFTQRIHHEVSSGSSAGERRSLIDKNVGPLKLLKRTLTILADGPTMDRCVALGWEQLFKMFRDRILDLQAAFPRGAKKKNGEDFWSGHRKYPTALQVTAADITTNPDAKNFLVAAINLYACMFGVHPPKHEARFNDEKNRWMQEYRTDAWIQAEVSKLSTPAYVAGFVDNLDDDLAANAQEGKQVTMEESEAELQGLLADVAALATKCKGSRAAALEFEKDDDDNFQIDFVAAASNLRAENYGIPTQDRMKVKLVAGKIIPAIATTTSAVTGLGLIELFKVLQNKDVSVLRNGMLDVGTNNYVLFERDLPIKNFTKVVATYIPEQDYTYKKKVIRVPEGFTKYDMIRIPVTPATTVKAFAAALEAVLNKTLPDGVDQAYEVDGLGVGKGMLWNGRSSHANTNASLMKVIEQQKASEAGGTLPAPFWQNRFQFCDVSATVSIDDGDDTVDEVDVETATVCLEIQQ
Description: Leishmania donovani Ubiquitin Activating Enzyme (LdE1). The format is functional. Conditions: 30 µM.

Experiment [3] addresses Sialic acid-binding Ig-like lectin 9 (Homo sapiens) (UniProt Q9Y336). The experiment is described as follows: Hs-Siglec9 ALPHAscreen SOP 20170721. Conditions: 10 µM. (In general: Bead proximity is the source of the signal in Alpha formats.)
In experiment [4] the test system is Trypanosoma cruzi. The experiment is described as follows: Trypanosoma cruzi phosphomannomutase and mannose-1-phosphate guanylyltransferase assay. Type of experiment: functional. Conditions: 10 µM.
Experiment [5] deals with T2, Arginase-2, mitochondrial (Homo sapiens) (UniProt P78540).
T2 sequence (whole entry): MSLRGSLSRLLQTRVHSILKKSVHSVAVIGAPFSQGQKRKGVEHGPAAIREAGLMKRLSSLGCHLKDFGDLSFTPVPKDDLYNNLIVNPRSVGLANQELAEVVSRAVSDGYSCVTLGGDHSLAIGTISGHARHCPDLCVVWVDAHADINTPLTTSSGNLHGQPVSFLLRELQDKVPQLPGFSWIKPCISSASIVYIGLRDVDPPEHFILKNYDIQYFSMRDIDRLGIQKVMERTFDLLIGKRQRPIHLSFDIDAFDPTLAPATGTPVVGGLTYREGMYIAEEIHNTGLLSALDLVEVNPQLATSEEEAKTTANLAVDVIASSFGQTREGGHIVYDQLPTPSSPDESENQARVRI
The experiment is described as follows: in vitro enzyme assay to detect the production of urea directly proportional to the activity of Arginase II. Note: in the data most compounds retested in dose-response had high values. Type of experiment: functional. Conditions: 33.3 µM.

Experiment [6] has as its target T3, Proteasome subunit beta (Trypanosoma cruzi) (UniProt O96673).
T3 sequence (whole entry): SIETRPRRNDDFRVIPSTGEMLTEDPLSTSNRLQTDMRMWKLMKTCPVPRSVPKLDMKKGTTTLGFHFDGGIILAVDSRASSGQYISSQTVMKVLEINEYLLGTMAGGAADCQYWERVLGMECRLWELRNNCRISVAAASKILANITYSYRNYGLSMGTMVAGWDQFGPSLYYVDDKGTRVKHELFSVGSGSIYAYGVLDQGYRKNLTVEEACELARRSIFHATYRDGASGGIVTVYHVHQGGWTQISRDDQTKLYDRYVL
The experiment is described as follows: Trypanosoma cruzi proteasome chymotrypsin-like activity (TcProtChymo) assay. Note: in the data most compounds retested in dose-response had high values. The format is functional. Conditions: 9.37 µM.

The species entered for experiment [7] is Homo sapiens. Description: To identify inhibition of the IFN signalling (Jak-Stat) pathway via expression of an eGFP reporter gene under the control of an IFN-stimulated response element (ISRE) containing MxA promoter. The format is functional. Conditions: 30 µM.
The target in experiment [8] is T4, Tyrosyl-tRNA synthetase, putative (Trypanosoma cruzi (strain CL Brener)) (UniProt Q4DSP6).
T4 sequence (whole entry): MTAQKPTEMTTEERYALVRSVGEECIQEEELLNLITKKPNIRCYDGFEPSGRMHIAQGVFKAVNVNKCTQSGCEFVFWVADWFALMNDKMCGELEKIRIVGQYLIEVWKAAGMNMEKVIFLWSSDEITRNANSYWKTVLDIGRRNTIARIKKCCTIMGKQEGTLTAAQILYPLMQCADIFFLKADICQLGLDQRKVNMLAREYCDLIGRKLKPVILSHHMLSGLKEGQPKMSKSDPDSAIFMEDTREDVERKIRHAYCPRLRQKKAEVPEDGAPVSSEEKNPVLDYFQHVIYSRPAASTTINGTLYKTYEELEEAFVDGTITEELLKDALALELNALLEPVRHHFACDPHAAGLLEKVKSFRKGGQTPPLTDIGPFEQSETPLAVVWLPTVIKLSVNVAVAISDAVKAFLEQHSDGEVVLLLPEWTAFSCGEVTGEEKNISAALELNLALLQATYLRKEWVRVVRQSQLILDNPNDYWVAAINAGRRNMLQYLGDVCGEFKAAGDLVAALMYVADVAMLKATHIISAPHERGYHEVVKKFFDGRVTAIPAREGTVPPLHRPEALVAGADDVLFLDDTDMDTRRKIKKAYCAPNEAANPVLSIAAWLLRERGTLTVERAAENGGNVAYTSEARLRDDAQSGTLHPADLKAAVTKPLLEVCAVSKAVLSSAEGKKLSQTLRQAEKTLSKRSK
Description: Trypanosoma cruzi tyrosyl tRNA synthetase (TcYRS) _High Tyrosine SOP. Note: in the data most compounds retested in dose-response had high values. The format is functional. Conditions: 30 µM.

In experiment [9] the target is T4, Tyrosyl-tRNA synthetase, putative (Trypanosoma cruzi (strain CL Brener)). Description: Trypanosoma cruzi tyrosyl tRNA synthetase (TcYRS) SOP. The format is functional. Conditions: 30 µM.
Experiment [10] has as its target Chromo domain-containing protein 1 (Saccharomyces cerevisiae (strain ATCC 204508 / S288c) (Baker's yeast)) (UniProt P32657). Description: ScCHD-1 Enzyme Inhibition Assay. Note: in the data most compounds retested in dose-response had high values. Conditions: 30 µM. The format is functional.

For some assays here: Measured potencies and affinities stand elsewhere.

Chain of Protein translocase subunit SecA (Escherichia coli (strain K12)) (P10408 whole entry): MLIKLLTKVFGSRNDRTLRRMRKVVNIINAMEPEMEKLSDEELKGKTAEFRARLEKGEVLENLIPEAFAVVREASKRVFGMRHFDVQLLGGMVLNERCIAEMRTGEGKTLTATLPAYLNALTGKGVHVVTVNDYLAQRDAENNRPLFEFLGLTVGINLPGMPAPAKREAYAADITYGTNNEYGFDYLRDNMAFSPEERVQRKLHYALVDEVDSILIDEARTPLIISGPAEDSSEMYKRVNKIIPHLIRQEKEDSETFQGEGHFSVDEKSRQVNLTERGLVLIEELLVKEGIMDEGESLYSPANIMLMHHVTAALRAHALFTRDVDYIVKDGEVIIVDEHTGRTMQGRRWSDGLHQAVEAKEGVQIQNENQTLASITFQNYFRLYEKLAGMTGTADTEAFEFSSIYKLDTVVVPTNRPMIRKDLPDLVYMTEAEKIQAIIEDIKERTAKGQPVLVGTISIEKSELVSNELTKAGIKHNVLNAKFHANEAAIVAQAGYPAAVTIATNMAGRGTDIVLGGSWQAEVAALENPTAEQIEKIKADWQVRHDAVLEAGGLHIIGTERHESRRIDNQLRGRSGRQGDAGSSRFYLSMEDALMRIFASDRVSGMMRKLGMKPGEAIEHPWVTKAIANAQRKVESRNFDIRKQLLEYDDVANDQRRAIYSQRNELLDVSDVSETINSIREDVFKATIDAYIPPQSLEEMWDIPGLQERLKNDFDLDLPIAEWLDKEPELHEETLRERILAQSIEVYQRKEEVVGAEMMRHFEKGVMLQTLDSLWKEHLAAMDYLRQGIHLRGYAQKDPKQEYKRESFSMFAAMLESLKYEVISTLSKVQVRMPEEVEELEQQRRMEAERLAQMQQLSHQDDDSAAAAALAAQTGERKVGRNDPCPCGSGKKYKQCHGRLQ
Chain of Sialic acid-binding Ig-like lectin 9 (Homo sapiens) (Q9Y336 whole entry): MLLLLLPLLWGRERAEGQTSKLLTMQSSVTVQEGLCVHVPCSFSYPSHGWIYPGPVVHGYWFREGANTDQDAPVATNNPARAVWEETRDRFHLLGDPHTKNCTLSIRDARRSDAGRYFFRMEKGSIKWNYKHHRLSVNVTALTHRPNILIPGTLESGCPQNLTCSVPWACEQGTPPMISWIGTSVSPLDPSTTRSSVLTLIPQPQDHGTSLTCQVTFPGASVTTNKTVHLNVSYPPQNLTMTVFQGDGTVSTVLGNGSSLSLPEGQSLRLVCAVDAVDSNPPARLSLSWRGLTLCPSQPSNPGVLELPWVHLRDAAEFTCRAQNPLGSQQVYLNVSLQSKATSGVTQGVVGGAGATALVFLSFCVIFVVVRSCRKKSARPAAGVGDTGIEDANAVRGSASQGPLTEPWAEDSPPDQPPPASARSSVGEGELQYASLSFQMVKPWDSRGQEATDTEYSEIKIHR
Chain of Chromo domain-containing protein 1 (Saccharomyces cerevisiae (strain ATCC 204508 / S288c) (Baker's yeast)) (P32657 whole entry, the tested form may be a part): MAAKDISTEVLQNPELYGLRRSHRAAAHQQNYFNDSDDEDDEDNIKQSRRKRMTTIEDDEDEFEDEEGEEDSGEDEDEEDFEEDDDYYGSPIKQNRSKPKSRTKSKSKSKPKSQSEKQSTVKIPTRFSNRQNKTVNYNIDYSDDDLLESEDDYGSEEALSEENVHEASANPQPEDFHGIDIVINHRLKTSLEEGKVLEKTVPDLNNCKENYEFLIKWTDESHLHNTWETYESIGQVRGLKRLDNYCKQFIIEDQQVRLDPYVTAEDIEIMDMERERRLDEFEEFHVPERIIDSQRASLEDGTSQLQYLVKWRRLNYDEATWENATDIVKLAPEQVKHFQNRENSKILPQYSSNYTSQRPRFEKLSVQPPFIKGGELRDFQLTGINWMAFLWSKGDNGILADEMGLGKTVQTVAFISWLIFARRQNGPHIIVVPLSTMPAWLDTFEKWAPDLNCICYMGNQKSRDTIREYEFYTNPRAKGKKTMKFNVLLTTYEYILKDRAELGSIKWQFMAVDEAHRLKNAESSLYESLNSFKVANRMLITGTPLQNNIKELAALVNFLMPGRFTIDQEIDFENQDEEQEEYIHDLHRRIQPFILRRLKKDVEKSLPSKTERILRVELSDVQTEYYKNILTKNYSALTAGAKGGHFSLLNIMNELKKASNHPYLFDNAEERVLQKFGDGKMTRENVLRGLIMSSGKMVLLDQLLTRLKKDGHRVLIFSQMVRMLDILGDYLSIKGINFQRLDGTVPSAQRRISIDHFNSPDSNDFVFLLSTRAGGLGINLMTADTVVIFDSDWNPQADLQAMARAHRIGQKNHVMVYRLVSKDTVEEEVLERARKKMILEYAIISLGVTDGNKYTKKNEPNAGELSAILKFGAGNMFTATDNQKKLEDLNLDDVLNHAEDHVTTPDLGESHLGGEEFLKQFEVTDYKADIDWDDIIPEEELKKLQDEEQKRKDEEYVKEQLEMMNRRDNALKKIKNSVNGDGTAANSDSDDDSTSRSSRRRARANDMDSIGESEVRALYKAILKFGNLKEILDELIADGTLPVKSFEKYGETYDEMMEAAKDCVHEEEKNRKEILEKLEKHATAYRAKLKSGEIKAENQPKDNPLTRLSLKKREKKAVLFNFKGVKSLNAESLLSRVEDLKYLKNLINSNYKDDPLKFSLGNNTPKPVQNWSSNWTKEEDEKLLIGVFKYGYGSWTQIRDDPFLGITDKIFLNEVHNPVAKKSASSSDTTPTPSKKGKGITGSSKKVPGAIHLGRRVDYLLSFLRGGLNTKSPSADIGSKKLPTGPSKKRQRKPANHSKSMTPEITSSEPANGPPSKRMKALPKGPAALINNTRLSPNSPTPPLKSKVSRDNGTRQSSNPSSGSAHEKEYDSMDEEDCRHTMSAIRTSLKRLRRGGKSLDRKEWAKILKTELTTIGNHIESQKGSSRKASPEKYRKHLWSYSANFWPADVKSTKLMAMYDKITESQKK

`Cc1nc(CN(C)C2CCN(Cc3ccc4ccccc4n3)C2)no1` (stereo not given): the Percent Effect is 0.184% in experiment [1]; -5.2% in experiment [2]; -6.12% in experiment [3]; 7.28% in [4]; -9.22% in [5]; 20.4% in experiment [6]. Further, the Percent Effect in experiment [7] is 10.1%; in experiment [8], 21.6%; in [9] it was 30.6%; in experiment [10], -10.1%.
Regarding `Cc1csc(N2CCCN(C(=O)c3c(C)oc(C)c3C)CC2)n1`, the Percent Effect in experiment [1] was -7.12%; in experiment [2] it was 18.7%; in experiment [3], 3.18%; in experiment [4], 4.22%; in experiment [5] it was -1.77%; in [6], 20.1%. Further, the Percent Effect was 8.84% in [7], 7.89% in experiment [8], 17.9% in experiment [9] and -8.96% in [10].
With `COCCN1CCCN(C(=O)NC(C)Cn2ccnc2)CC1` (stereo not given), the Percent Effect in experiment [1] was 0.718%; in [2], 13%; in experiment [3] it was 12.5%; in [4], 0.56%; in experiment [5] it was -4.71%; in experiment [6], -0.702%. Moreover, the Percent Effect was 8.17% in [7], 0% in experiment [8], 18.8% in experiment [9] and -5.5% in experiment [10].
On to `CNc1cncc(C2CCCN2Cc2c[nH]cn2)n1` (stereo not given), for which the Percent Effect is -0.293% in experiment [1]; 9.33% in [2]; -0.612% in experiment [3]; -4.14% in [4]; 2.21% in experiment [5]; 7.88% in experiment [6]. For the same molecule, the Percent Effect is 5.77% in experiment [7], 5.29% in [8], 15% in experiment [9] and -25.9% in [10].
Take `CCN1CCC2(C=C(C(=O)NC3CC3)c3ccccc32)CC1`: the Percent Effect in experiment [1] was 2.3%; in [2] it was 6.49%; in experiment [3], -1%; in [4] it was 1.13%; in experiment [5] it was 0%; in [6], -2.49%. The Percent Effect is -10.8% in experiment [7], -0.966% in experiment [8], 2.5% in [9] and -3.59% in [10].
In the case of `Cc1cncc(C2CCCN(Cc3cccn3C)C2)n1` (stereo not given), the Percent Effect in experiment [1] was -2.21%; in experiment [2], 12%; in experiment [3], 2.11%; in [4], -0.592%; in experiment [5], -6.64%; in experiment [6] it was 10.5%. For the same molecule, the Percent Effect in experiment [7] was 6.97%; in [8], 9.52%; in [9], 12.5%; in experiment [10] it was -15.4%.
Take `CC(C)c1cc(N2CCC(N)CC2)n2nccc2n1`: the Percent Effect in experiment [1] was -7.82%; in [2] it was 5.41%; in experiment [3], 8.57%; in experiment [4], 11%; in experiment [5], -3.15%; in experiment [6] it was 20.6%. Also, the Percent Effect in [7] is 11.5%; in experiment [8], 3.72%; in experiment [9] it was 17.1%; in experiment [10], -1.59%.
In the case of `CCN1CCN(C(=O)NCCOc2ccc3c(c2)OCO3)CC1`, the Percent Effect in [1] was -3.49%; in experiment [2] it was 20.8%; in [3], 7.69%; in experiment [4], -3.92%; in experiment [5], 1.84%; in experiment [6] it was 12.6%. The Percent Effect in experiment [7] was -5.27%; in [8], 2.94%; in [9], 16.5%; in experiment [10], -6.7%.
